In the supplement of paper PMC10849652:
Targets with a hit are over-represented here; the source holds about 8,800 in all. About 0.5% of all pairs of compound and target were hits.

Experiments:
Assay in all cases: log2 fold change, soluble protein after heating vs DMSO (PISA); higher = thermal stabilisation; K562 lysate, 10 uM; active = over 0.2 and 3.5 SD of the protein, either way, in both replicates (recomputed)
nilotinib = compound: Cc1cn(-c2cc(NC(=O)c3ccc(C)c(Nc4nccc(-c5cccnc5)n4)c3)cc(C(F)(F)F)c2)cn1 [nilotinib]
Procedure, shortened: (§1)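 K562 pellets were dounce-homogenised in PBS pH 7.4 containing 1 mM MgCl2, and the crude extract, at 1 mg/mL protein, was exposed to 10 μM compound for 30 min. Aliquots were heated for 3 min across 48°C-58°C, pooled, brought to 0.5% NP-40 at 4°C and spun at 21,000xg for 90 min, with the supernatant taken as soluble protein. TMTpro 16plex LC-MS/MS with equalised channel sums quantified that protein. Values are log-two fold changes in thermal stability relative to solvent controls, taken from duplicates.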

[1] = compound: Cc1nc(Nc2n[nH]c3c2CN(C(=O)N[C@H](CN(C)C)c2ccccc2)C3(C)C)c2sccc2n1
Procedure, shortened: as §1

dasatinib = compound: Cc1nc(Nc2ncc(C(=O)Nc3c(C)cccc3Cl)s2)cc(N2CCN(CCO)CC2)n1 [dasatinib]
Procedure, shortened: as §1

[2] = compound: Cc1ncc(-c2ccnc(Nc3ccc(S(C)(=O)=O)cc3)n2)n1C(C)C
Procedure, shortened: as §1

[3] = compound: Cn1cc(-c2ccc3c(c2)CCN3C(=O)Cc2cccc(C(F)(F)F)c2)c2c(N)ncnc21
Procedure, shortened: as §1

quisinostat = compound: Cn1cc(CNCC2CCN(c3ncc(C(=O)NO)cn3)CC2)c2ccccc21 [quisinostat]
Procedure, shortened: as §1

tipifarnib = compound: Cn1cncc1[C@@](N)(c1ccc(Cl)cc1)c1ccc2c(c1)c(-c1cccc(Cl)c1)cc(=O)n2C [tipifarnib]
Procedure, shortened: as §1

[4] = compound: NC(=O)Nc1cc(-c2cccc(F)c2)sc1C(=O)N[C@H]1CCCNC1
Procedure, shortened: as §1

[5] = compound: NC(=O)c1cnc(N[C@@H]2CCCC[C@@H]2N)nc1Nc1cccc(-n2nccn2)c1
Procedure, shortened: as §1

[6] = compound: NC1(c2ccc(-c3nc4ccn5c(=O)[nH]nc5c4cc3-c3ccccc3)cc2)CCC1
Procedure, shortened: as §1

Measured: log2 fold change

ESPL1 (UniProt Q14674)
inactive: nilotinib -0.013 | [1] 0.006 | dasatinib 0.044 | [2] 0.054 | [3] 0.02 | quisinostat 0.066 | tipifarnib -0.024 | [4] 0.021 | [5] -0.014 | [6] -0.055

GIPC3 (UniProt Q8TF64)
Chain of UniProt Q8TF64 (Q8TF64 whole entry, looked up): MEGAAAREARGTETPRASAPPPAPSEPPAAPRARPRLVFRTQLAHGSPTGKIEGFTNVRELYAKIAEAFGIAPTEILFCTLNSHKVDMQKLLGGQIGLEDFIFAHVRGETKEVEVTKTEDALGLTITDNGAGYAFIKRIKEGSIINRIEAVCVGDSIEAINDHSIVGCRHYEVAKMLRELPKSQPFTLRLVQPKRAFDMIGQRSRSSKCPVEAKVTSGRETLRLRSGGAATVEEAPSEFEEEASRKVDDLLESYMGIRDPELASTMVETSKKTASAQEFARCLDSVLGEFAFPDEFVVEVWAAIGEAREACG
active: [1] -0.602
inactive: nilotinib 0.183 | dasatinib -0.071 | [2] 0.097 | [3] -0.009 | quisinostat -0.309 | tipifarnib -0.067 | [4] 0.134 | [5] 0.045 | [6] 0.016

FOXJ2 (UniProt Q9P0K8)
Chain of UniProt Q9P0K8 (Q9P0K8 whole entry, looked up): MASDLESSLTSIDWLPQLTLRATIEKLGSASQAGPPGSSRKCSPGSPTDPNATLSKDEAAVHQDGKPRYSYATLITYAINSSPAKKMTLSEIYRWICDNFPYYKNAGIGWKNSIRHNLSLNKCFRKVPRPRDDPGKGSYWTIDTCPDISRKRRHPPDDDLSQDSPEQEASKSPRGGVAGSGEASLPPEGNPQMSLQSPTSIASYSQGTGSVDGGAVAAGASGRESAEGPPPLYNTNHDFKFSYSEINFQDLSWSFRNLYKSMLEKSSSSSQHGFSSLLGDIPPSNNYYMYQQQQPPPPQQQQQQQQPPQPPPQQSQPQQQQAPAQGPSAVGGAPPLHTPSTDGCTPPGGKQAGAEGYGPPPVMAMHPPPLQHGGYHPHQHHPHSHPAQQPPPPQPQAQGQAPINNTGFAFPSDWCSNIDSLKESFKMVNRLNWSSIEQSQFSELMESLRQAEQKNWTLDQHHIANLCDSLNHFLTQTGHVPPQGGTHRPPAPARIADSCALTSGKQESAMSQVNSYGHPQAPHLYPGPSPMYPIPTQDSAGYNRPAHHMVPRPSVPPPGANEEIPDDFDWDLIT
inactive: nilotinib 0.033 | [1] 0.29 | dasatinib 0.056 | [2] 0.077 | [3] 0.018 | tipifarnib -0.293 | [6] -0.111

EPB41, A0A2R8Y783
inactive: dasatinib 0.028 | [3] -0.11 | [5] -0.108

FYN (UniProt P06241)
Chain of UniProt P06241 (P06241 whole entry, looked up): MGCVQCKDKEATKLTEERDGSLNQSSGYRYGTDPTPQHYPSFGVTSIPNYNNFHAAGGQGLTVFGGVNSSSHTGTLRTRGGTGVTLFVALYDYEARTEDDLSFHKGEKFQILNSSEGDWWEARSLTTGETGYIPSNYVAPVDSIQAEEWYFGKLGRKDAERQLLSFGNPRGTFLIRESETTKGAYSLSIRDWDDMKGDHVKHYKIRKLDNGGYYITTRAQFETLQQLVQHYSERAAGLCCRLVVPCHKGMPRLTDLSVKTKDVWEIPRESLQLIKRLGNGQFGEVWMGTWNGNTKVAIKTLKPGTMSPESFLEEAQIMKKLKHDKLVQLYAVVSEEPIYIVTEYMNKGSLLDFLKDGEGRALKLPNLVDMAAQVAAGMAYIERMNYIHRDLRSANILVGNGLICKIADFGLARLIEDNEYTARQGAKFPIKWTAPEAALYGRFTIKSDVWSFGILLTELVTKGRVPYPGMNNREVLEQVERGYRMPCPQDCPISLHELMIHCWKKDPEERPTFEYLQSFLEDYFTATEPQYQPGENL
inactive: dasatinib 0.02 | [3] 0.004 | quisinostat 0.022 | [4] -0.029 | [5] -0.025 | [6] 0.043

EWSR1 (UniProt H7BY36)
inactive: dasatinib -0.104 | [3] -0.025 | quisinostat 0.112 | [4] 0.118

GC isoform 3 (UniProt P02774)
inactive: dasatinib 0.044 | [3] -0.114 | quisinostat 0.175 | [4] -0.076

GART (UniProt C9JZG2)
inactive: nilotinib -0.085 | [1] -0.033 | [2] 0.042 | quisinostat -0.373 | tipifarnib -0.101 | [4] -0.02 | [5] 0.139

EIF2B5, A0A3B3ITK8
inactive: nilotinib -0.455 | [1] 0.16 | [2] -0.134 | tipifarnib 0.313 | [5] -0.054

EPN2 (UniProt I3L356)
inactive: nilotinib -0.248 | [1] 0.062 | [2] -0.291 | tipifarnib 0.238 | [5] 0.021

DYNC1I2 isoform 2 (UniProt Q13409)
Chain of UniProt Q13409 (Q13409 whole entry, looked up): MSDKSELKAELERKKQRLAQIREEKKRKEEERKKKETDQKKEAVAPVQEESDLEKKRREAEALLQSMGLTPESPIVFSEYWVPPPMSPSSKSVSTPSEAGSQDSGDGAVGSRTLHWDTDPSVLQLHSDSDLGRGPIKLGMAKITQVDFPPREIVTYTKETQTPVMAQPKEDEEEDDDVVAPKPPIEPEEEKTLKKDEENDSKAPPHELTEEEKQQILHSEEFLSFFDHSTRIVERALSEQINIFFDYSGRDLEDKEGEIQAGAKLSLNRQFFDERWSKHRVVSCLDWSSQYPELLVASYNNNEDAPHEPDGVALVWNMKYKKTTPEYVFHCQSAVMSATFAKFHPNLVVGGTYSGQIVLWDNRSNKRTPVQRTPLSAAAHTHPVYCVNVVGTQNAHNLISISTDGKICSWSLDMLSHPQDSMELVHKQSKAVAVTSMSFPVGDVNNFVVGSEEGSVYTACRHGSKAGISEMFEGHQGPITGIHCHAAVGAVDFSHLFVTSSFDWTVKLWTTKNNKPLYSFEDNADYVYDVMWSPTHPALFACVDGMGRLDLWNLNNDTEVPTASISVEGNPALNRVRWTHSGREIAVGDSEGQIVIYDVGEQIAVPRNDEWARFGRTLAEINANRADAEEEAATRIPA
inactive: dasatinib -0.058 | [3] 0.046 | quisinostat -0.009 | [4] 0.024 | [5] -0.008 | [6] -0.025

GAA (UniProt P10253)
inactive: nilotinib 0.058 | [1] 0.115 | [2] 0.267 | quisinostat 0.024 | tipifarnib -0.336 | [4] 0.007 | [5] -0.014 | [6] -0.003

DYRK1A isoform 2 (UniProt Q13627)
inactive: quisinostat -0.095 | [4] 0.139 | [6] -0.047

FOXL2 (UniProt P58012)
inactive: dasatinib 0.023 | [3] -0.013 | [5] -0.15 | [6] 0.076

DUSP22 isoform 2 (UniProt Q9NRW4)
inactive: nilotinib -0.039 | [1] -0.073 | dasatinib -0.022 | [2] 0.064 | [3] -0.001 | tipifarnib 0.038 | [5] 0.036 | [6] 0.109

EIF2AK3 (UniProt Q9NZJ5)
inactive: nilotinib 0.124 | [1] 0.012 | dasatinib -0.385 | [2] -0.001 | [3] 0.269 | tipifarnib -0.088 | [5] 0.104 | [6] -0.166

FLT4 (UniProt P35916)
inactive: dasatinib -0.202 | [3] 0.013 | [5] 0.162 | [6] 0.106

GAPVD1 isoform 6 (UniProt Q14C86)
Chain of UniProt Q14C86 (Q14C86 whole entry, looked up): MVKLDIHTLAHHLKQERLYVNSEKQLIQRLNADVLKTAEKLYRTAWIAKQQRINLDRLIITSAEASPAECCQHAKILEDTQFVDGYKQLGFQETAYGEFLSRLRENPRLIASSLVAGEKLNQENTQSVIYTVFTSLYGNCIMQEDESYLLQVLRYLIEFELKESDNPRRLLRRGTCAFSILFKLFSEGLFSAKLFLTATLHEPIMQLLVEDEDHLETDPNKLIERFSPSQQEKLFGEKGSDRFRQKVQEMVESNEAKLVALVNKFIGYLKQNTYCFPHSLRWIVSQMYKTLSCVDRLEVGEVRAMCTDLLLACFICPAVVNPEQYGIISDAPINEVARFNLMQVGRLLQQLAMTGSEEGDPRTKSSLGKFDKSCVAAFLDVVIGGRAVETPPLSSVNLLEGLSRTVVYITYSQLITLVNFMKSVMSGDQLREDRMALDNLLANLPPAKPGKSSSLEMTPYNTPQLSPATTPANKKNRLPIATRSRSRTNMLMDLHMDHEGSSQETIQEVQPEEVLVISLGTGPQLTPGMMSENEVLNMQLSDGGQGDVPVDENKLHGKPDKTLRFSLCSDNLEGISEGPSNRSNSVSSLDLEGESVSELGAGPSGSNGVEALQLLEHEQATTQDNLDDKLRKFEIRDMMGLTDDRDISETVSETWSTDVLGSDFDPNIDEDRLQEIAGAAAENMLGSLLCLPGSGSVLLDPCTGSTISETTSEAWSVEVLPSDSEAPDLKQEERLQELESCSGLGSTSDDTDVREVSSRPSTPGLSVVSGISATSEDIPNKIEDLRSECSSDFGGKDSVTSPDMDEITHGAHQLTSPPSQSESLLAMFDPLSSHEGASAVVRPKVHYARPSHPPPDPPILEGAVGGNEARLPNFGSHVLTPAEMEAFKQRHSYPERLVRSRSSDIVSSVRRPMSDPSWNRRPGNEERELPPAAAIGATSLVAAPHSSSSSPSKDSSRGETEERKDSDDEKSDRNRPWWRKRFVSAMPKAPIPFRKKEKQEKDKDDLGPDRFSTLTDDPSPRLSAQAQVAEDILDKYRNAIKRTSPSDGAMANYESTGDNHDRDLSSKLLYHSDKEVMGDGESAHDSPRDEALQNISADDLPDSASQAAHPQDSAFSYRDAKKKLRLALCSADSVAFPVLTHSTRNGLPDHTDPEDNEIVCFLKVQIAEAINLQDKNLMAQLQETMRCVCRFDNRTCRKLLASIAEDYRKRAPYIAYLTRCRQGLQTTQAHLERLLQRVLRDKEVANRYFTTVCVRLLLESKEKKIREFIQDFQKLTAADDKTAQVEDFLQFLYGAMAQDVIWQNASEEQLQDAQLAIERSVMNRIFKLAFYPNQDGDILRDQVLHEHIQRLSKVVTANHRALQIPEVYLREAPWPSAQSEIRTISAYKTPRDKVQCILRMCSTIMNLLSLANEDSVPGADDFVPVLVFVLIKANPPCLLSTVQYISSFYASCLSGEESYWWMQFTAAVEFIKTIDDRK
inactive: nilotinib 0.006 | [1] 0.005 | dasatinib -0.05 | [2] -0.005 | [3] 0.044 | quisinostat -0.029 | tipifarnib -0.02 | [4] 0.032 | [5] 0.013 | [6] 0.026

FAM111A (UniProt Q96PZ2)
inactive: dasatinib -0.097 | [3] 0.015 | quisinostat 0.18 | [4] 0.039 | [5] 0.035 | [6] -0.037

FAT1 (UniProt Q14517)
inactive: [4] -0.105 | [5] -0.017 | [6] -0.071
active: quisinostat 0.572

GCA (UniProt P28676)
Chain of UniProt P28676 (P28676 whole entry, looked up): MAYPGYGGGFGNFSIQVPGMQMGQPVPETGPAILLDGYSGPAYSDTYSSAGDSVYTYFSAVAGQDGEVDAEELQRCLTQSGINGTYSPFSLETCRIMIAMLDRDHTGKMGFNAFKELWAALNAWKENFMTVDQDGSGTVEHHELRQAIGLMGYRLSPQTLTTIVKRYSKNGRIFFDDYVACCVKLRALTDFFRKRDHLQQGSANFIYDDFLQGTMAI
inactive: nilotinib 0.071 | [1] -0.11 | [2] 0.096 | tipifarnib -0.141 | [5] -0.118 | [6] -0.017

ESRRB isoform 1 (UniProt O95718)
inactive: [6] 0.182

FBXO45 (UniProt P0C2W1)
inactive: nilotinib 0.025 | [1] 0.028 | [2] -0.088 | quisinostat -0.006 | tipifarnib -0.011 | [4] 0.008 | [5] 0.147 | [6] -0.002

ERG28 (UniProt Q9UKR5)
inactive: dasatinib 0.029 | [3] 0.059 | [5] -0.015

EXO5 (UniProt Q9H790)
Chain of UniProt Q9H790 (Q9H790 whole entry, looked up): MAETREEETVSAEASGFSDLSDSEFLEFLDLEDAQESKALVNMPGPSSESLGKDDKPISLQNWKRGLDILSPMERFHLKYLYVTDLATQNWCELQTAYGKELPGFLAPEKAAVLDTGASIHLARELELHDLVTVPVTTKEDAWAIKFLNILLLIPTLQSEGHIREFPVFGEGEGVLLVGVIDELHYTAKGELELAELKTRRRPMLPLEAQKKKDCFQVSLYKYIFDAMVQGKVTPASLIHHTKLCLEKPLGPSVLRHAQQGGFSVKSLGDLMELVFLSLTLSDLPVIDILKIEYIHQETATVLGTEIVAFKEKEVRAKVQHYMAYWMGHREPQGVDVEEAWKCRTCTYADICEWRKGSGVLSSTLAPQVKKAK
inactive: quisinostat -0.082 | [4] -0.071 | [6] 0.08

FAT2 (UniProt Q9NYQ8)
inactive: nilotinib -0.086 | [1] 0.086 | [2] 0.014 | tipifarnib -0.028 | [4] 0.36 | [5] 0.025 | [6] -0.087
active: quisinostat -0.978

GDE1 (UniProt Q9NZC3)
inactive: dasatinib 0.012 | [3] -0.012 | quisinostat 0.085 | [4] 0.029 | [5] -0.02 | [6] -0.022

FAM204A (UniProt Q9H8W3)
inactive: quisinostat -0.129 | [4] 0.069 | [6] 0.098

GABPB1 isoform 3 (UniProt Q06547)
inactive: dasatinib -0.086 | [3] 0.034 | quisinostat -0.017 | [4] -0.012 | [5] -0.037 | [6] -0.016

DTL (UniProt Q9NZJ0)
active: quisinostat -0.227
inactive: nilotinib 0.005 | [1] -0.022 | dasatinib 0.044 | [2] -0.052 | [3] 0.066 | tipifarnib 0.036 | [4] 0.025 | [6] 0.048

FBRSL1, A0A3B3IRR3
inactive: nilotinib 0.034 | [1] 0.022 | dasatinib 0.01 | [2] 0.013 | [3] -0.042 | quisinostat 0.031 | tipifarnib -0.073 | [4] 0.029 | [6] 0.066

EPB41 isoform 4 (UniProt P11171)
Chain of UniProt P11171 (P11171 whole entry, looked up): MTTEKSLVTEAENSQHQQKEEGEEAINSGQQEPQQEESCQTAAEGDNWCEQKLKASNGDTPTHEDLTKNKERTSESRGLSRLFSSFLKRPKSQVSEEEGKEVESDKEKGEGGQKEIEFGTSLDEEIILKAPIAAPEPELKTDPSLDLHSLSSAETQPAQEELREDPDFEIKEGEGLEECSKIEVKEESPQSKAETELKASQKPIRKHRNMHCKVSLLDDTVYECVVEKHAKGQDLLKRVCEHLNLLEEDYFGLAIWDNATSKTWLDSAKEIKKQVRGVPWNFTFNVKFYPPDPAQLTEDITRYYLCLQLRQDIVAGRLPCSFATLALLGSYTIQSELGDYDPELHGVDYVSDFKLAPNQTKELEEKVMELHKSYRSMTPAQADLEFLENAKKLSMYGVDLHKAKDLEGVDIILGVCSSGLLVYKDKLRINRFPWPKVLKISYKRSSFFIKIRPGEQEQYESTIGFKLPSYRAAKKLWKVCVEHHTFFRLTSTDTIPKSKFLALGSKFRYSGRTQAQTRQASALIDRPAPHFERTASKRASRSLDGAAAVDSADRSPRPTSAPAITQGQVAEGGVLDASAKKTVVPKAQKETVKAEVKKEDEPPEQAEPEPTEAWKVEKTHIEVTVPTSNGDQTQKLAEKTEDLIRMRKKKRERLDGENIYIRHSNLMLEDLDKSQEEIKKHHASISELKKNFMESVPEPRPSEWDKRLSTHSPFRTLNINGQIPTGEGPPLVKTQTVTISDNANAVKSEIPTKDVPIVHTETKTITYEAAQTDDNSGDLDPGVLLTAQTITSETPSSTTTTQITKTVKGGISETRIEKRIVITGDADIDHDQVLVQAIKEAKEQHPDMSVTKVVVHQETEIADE
inactive: nilotinib 0.124 | [1] 0.044 | [2] -0.165 | quisinostat -0.077 | tipifarnib 0.036 | [4] 0.053 | [5] 0.089 | [6] -0.096

FAM53B (UniProt Q14153)
inactive: nilotinib 0.015 | [1] 0.013 | dasatinib 0.036 | [2] 0.004 | [3] 0.14 | quisinostat -0.078 | tipifarnib -0.013 | [4] 0.093 | [6] 0.042

DST isoform 3 (UniProt Q03001)
inactive: [6] -0.071

EID1 (UniProt Q9Y6B2)
inactive: nilotinib 0.067 | [1] 0.085 | dasatinib -0.306 | [2] 0.05 | [3] 0.32 | tipifarnib 0.021 | [6] 0.133

FTSJ1 isoform 2 (UniProt Q9UET6)
inactive: [5] -0.019

FNDC3A (UniProt Q9Y2H6)
inactive: nilotinib -0.057 | [1] -0.125 | [2] -0.293 | quisinostat -0.247 | tipifarnib -0.064 | [4] 0.059 | [6] -0.03

GAPVD1 (UniProt Q14C86)
inactive: [5] -0.023

EIF3I (UniProt Q5TFK1)
inactive: nilotinib 0.108 | [1] -0.239 | [2] -0.035 | tipifarnib -0.511 | [5] 0.387
